PubChem BioAssay (EPA / NIEHS)
The source made the active and inactive calls. How the source made its calls: active means hit-call score of the fitted dose curve at least 0.9, where 1 is the maximum; inactive means score below 0.9.

What was measured:
[1] = BSK_BE3C_SRB: Viability Assessment in the BioMAP Diversity Plus: BE3C Assay (AID 2283028); settings: primary human bronchial epithelial cells;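 on AC50: fitted both ways so AC50 may mark signal gain or loss versus DMSO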
Outline: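 Cytotoxicity read-out: SRB (0.1%) staining of TCA-fixed (10%) human lung bronchial epithelial cells, absorbance 560 nm, 24 h post-dosing. Curves fitted both directions relative to DMSO.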

[2] = read-out: Thrombomodulin, THBD (gene 7056); assay: BSK_3C_Thrombomodulin: BioMAP Diversity Plus: 3C Assay for Thrombomodulin Biomarker Activity (AID 2283029); settings: primary human endothelial cells (HUVEC); actives raise or lower the signal
Outline: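 Human umbilical vein endothelial cells were exposed to chemicals for 24 h; cell-surface thrombomodulin quantified by ELISA, with bidirectional fitting against DMSO baseline.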

[3] = read-out: Vascular endothelial growth factor receptor 2 (Homo sapiens) (UniProt P35968); assay: BSK_4H_VEGFRII: BioMAP Diversity Plus: 4H Assay for Vascular endothelial growth factor receptor 2 (VEGFR2) Biomarker Activity (AID 2283031); settings: primary human endothelial cells (HUVEC); actives raise or lower the signal
Outline: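 Measured by ELISA after 24 h of compound treatment: VEGFR2 on primary human umbilical vein endothelial cells, fitted in both directions relative to DMSO. Parallel cultures received SRB staining (560 nm) for overt cytotoxicity.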

[4] = read-out: Human Leukocyte Antigen - DR isotype (HLADR), HLA-DRA (gene 3122); assay: BSK_BE3C_HLADR: BioMAP Diversity Plus: BE3C Assay for Human Leukocyte Antigen - DR isotype (HLADR) Biomarker Activity (AID 2283032); settings: primary human bronchial epithelial cells; actives raise or lower the signal
Outline: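 Human primary bronchial epithelial cells (BE3C system) exposed to compound for 24 hours; cell-surface HLA-DR measured by ELISA, fitted bidirectionally relative to DMSO. Total protein by SRB in parallel cultures tracked cytotoxicity.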

[5] = read-out: Vascular cell adhesion molecule 1 (VCAM1), VCAM1 (gene 7412); assay: BSK_4H_VCAM1: BioMAP Diversity Plus: 4H Assay for Vascular cell adhesion molecule 1 (VCAM1) Biomarker Activity (AID 2283033); settings: primary human endothelial cells (HUVEC); actives raise or lower the signal
Outline: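 Primary human umbilical vein endothelial cells, 4H stimulation system, treated for 24 h; cell-surface VCAM-1 quantified by ELISA. Bidirectional fitting against DMSO; cytotoxicity tracked by SRB total-protein staining in parallel cultures.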

[6] = read-out: Interferon-gamma inducible Protein 10 (IP10), CXCL10 (gene 3627); assay: BSK_BE3C_IP10: BioMAP Diversity Plus: BE3C Assay for Interferon-gamma inducible Protein 10 (IP10) Biomarker Activity (AID 2283034); settings: primary human bronchial epithelial cells; actives raise or lower the signal
Outline: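 Primary human bronchial epithelial cells, with IP-10 measured by ELISA 24 hours after chemical dosing. Bidirectional fit against DMSO; cytotoxicity checked by SRB total protein staining in parallel cultures.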

[7] = read-out: Monokine induced gamma interferon (MIG), CXCL9 (gene 4283); assay: BSK_BE3C_MIG: BioMAP Diversity Plus: BE3C Assay for Monokine induced gamma interferon (MIG) Biomarker Activity (AID 2283035); settings: primary human bronchial epithelial cells; actives raise or lower the signal;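 further: MIG protein measured by ELISA in BE3C cultures after 24 h of dosing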
Outline: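 ELISA read-out of MIG in human lung bronchial epithelial primary cultures, 24 h post-dosing. Bidirectional curve fit vs DMSO baseline.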

[8] = read-out: Transforming growth factor beta 1 (TGFb1), TGFB1 (gene 7040); assay: BSK_BE3C_TGFb1: BioMAP Diversity Plus: BE3C Assay for Transforming growth factor beta 1 (TGFb1) Biomarker Activity (AID 2283036); settings: primary human bronchial epithelial cells; actives raise or lower the signal
Outline: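 Primary human bronchial epithelial cells dosed with chemical; TGF-b1 measured by ELISA 24 h after dosing. Bidirectional curve fitting against DMSO negative control; SRB total-protein staining in parallel cultures gauged cytotoxicity.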

[9] = read-out: Plasminogen activator inhibitor-1 (PAI1), SERPINE1 (gene 5054); assay: BSK_BE3C_PAI1: BioMAP Diversity Plus: BE3C Assay for Plasminogen activator inhibitor-1 (PAI1) Biomarker Activity (AID 2283037); settings: primary human bronchial epithelial cells; actives raise or lower the signal
Outline: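 Primary human bronchial epithelial cells (BE3C system) exposed 24 h; PAI-1 quantified by ELISA. Parallel sulforhodamine B staining of total protein flags cytotoxicity. Bidirectional fit versus DMSO.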

[10] = read-out: urokinase plasminogen activator (uPA), PLAU (gene 5328); assay: BSK_BE3C_uPA: BioMAP Diversity Plus: BE3C Assay for urokinase plasminogen activator (uPA) Biomarker Activity (AID 2283038); settings: primary human bronchial epithelial cells; actives raise or lower the signal;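 further: uPA protein level quantified by ELISA in cell cultures; uPA read one day after compound addition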
Outline: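 ELISA for uPA on human primary bronchial epithelial cultures 24 h post-treatment, gain or loss against DMSO. Parallel SRB staining (0.1% after 10% TCA fixation, 560 nm) assessed overt cytotoxicity.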

[11] = read-out: Urokinase-type plasminogen activator receptor (uPAR), PLAUR (gene 5329); assay: BSK_BE3C_uPAR: BioMAP Diversity Plus: BE3C Assay for Urokinase-type plasminogen activator receptor (uPAR) Biomarker Activity (AID 2283039); settings: primary human bronchial epithelial cells; actives raise or lower the signal
Outline: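 Primary human bronchial epithelial cells dosed for 24 h; uPAR quantified by ELISA with bidirectional fitting against DMSO. Overt cytotoxicity assessed in parallel cultures by SRB total-protein staining (0.1% SRB, 560 nm).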

[12] = read-out: Interleukin-6 (IL6), IL6 (gene 3569); assay: BSK_CASM3C_IL6: BioMAP Diversity Plus: CASM3C Assay for Interleukin-6 (IL6) Biomarker Activity for (AID 2283040); settings: primary human coronary artery smooth muscle cells; actives raise or lower the signal
[13] = read-out: Interleukin-8 (IL8), CXCL8 (gene 3576); assay: BSK_CASM3C_IL8: BioMAP Diversity Plus: CASM3C Assay for Interleukin-8 (IL8) Biomarker Activity (AID 2283042); settings: primary human coronary artery smooth muscle cells; actives raise or lower the signal;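 further: IL-8 protein level quantified by ELISA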
[14] = read-out: Human Leukocyte Antigen - DR isotype (HLADR), HLA-DRA (gene 3122); assay: BSK_CASM3C_HLADR: BioMAP Diversity Plus: CASM3C Assay for Human Leukocyte Antigen - DR isotype (HLADR) Biomarker Activity (AID 2283043); settings: primary human coronary artery smooth muscle cells; actives raise or lower the signal;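 further: cell-surface HLA-DR protein level quantified by ELISA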
[15] = read-out: Macrophage colony-stimulating factor (MCSF), CSF1 (gene 1435); assay: BSK_CASM3C_MCSF: BioMAP Diversity Plus: CASM3C Assay for Macrophage colony-stimulating factor (MCSF) Biomarker Activity (AID 2283044); settings: primary human coronary artery smooth muscle cells; actives raise or lower the signal;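 further: M-CSF protein amount quantified by ELISA after 24 h exposure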
[16] = read-out: Low-density lipoprotein receptor (LDLR), LDLR (gene 3949); assay: BSK_CASM3C_LDLR: BioMAP Diversity Plus: CASM3C Assay for Low-density lipoprotein receptor (LDLR) Biomarker Activity (AID 2283045); settings: primary human coronary artery smooth muscle cells; actives raise or lower the signal;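 further: LDLR protein level on the cell surface quantified by ELISA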
[17] = read-out: Monocyte Chemoattractant Protein-1 (MCP1), CCL2 (gene 6347); assay: BSK_CASM3C_MCP1: BioMAP Diversity Plus: CASM3C Assay for Monocyte Chemoattractant Protein-1 (MCP1) Biomarker Activity (AID 2283046); settings: primary human coronary artery smooth muscle cells; actives raise or lower the signal;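 further: MCP-1 level quantified by ELISA 24 h after dosing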
[18] = BSK_CASM3C_Proliferation: Cell Proliferation Assessment in the BioMAP Diversity Plus: CASM3C Assay (AID 2283047); settings: primary human coronary artery smooth muscle cells;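 further: sulforhodamine B total protein stain as relative cell number at 560 nm; sub-confluent cells exposed 48 h before staining; fitted both ways against DMSO so gain or loss of cell number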
[19] = read-out: Tissue plasminogen activator (tPA), PLAT (gene 5327); assay: BSK_BE3C_tPA: BioMAP Diversity Plus: BE3C Assay for Tissue plasminogen activator (tPA) Biomarker Activity (AID 2283041); settings: primary human bronchial epithelial cells; actives raise or lower the signal;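 further: tPA level quantified by ELISA one day after compound addition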
Outline: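 Primary human bronchial epithelial cells in the BE3C system, exposed to compound for 24 h. tPA was quantified by ELISA; DMSO served as baseline, with gain or loss of signal fitted. Cytotoxicity checked in parallel cultures by SRB total-protein staining.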

Measured: AC50

O=c1n(Cl)c(=O)n(Cl)c(=O)n1Cl
not listed: [19]
inactive: all other assays above

CCCN(CC)CC1COC2(CCC(C(C)(C)C)CC2)O1 (centres undefined)
active: [11] 1.77 µM | [18] 7.08 µM
not listed: [4]
inactive: all other assays above

CC(C)=CC1C(C(=O)OCc2coc(Cc3ccccc3)c2)C1(C)C (centres undefined)
active: [1] 10.8 µM | [5] 4.5 µM | [18] 24.6 µM
not listed: [19]
inactive: all other assays above

CC(C)(C)C(=O)C(Oc1ccc(Cl)cc1)n1cncn1 (centres undefined)
not listed: [4]
inactive: all other assays above

Cc1nc(N(C)C)nc(OC(=O)N(C)C)c1C
not listed: [4]
inactive: all other assays above

CN=C=S
not listed: [4] | [19]
inactive: all other assays above

CCNC(=O)NC(=O)C(C#N)=NOC
active: [12] 6.13 µM | [17] 1.98 µM
not listed: [3] | [19]
inactive: all other assays above
